“And” between values parts separate entries of the source, which are not always exact repeats. Equal values may be shown once. In all, about 5,500 compounds went through this assay and about 2,000 (36%) were called active. About 18% were inconclusive and are not listed. No stated cut-off is given here; in the data, active means normalized growth mostly below about 0.91 (no sharp cut-off); inconclusive means no clear call, values can overlap the other calls; inactive means mostly above about 0.92. The list shows a part of the results.
Assay: chemical genetic growth profiling, strain panel (AID 1159580);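 further: tested at 20 µM; growth read once vehicle control cultures reached saturation at 30 °C; 1 = growth at the plate median or of vehicle wells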
Conditions: S. cerevisiae deletion strains, growth OD

Measured: normalized growth

C[C@@H]1CC[C@@]2(OC1)OC1C(O)C3C4CC[C@H]5C[C@H](O[C@@H]6O[C@H](CO)[C@H](O[C@@H]7O[C@H](CO)[C@@H](O)[C@H](O[C@@H]8OC[C@@H](O)[C@H](O)[C@H]8O)[C@H]7O[C@@H]7O[C@H](CO)[C@H](O)[C@H](O[C@@H]8O[C@H](CO)[C@@H](O)[C@H](O)[C@H]8O)[C@H]7O)[C@H](O)[C@H]6O)[C@H](O)C[C@]5(C)C4CC[C@]3(C)C1[C@@H]2C (stereo partly specified)
active: locus YAL013W, strain DEP1, stronger effect = lower value 0.0526 | locus YBR021W, strain FUR4, stronger effect = lower value 0.0876 | locus YBR229C, strain ROT2, stronger effect = lower value 0.0499 | locus YCL029C, strain bik1, stronger effect = lower value 0.0554 | locus YDL035C, strain GPR1, stronger effect = lower value 0.0509 | locus YDL074C, strain BRE1, stronger effect = lower value 0.0891 | locus YDL101C, strain DUN1, stronger effect = lower value 0.0606 | locus YDL185W, strain tfp1, stronger effect = lower value 0.0577 | locus YDL192W, strain arf1, stronger effect = lower value 0.0632 | locus YDR101C, strain arx1, stronger effect = lower value 0.0567 | locus YDR137W, strain rgp1, stronger effect = lower value 0.509 | locus YDR150W, strain NUM1, stronger effect = lower value 0.0485 | locus YDR159W, strain sac3, stronger effect = lower value 0.84 | locus YDR162C, strain NBP2, stronger effect = lower value 0.0515 | locus YDR195W, strain ref2 0.61 | locus YDR318W, strain mcm21, stronger effect = lower value 0.0561 | locus YDR335W, strain msn5, stronger effect = lower value 0.907 | locus YDR388W, stronger effect = lower value 0.0552 | locus YDR502C, strain sam2, stronger effect = lower value 0.0624 | locus YER110C, stronger effect = lower value 0.0702 | locus YER111C, strain swi4, stronger effect = lower value 0.642 | locus YER155C, strain BEM2, stronger effect = lower value 0.0639 | locus YER167W, strain BCK2, stronger effect = lower value 0.0533 | locus YGL078C, strain dbp3, stronger effect = lower value 0.0574 | locus YGL086W, strain mad1, stronger effect = lower value 0.0591 | locus YGL167C, strain pmr1, stronger effect = lower value 0.749 | locus YGL240W, strain doc1, stronger effect = lower value 0.846 | locus YGL248W, strain PDE1, stronger effect = lower value 0.0484 | locus YGR078C, strain PAC10, stronger effect = lower value 0.0519 | locus YGR135W, strain pre9, stronger effect = lower value 0.0583 | locus YGR252W, strain gcn5, stronger effect = lower value 0.173 | locus YHR030C, strain SLT2, stronger effect = lower value 0.0897 | locus YHR079C, strain IRE1 (second series), stronger effect = lower value 0.0526 | locus YHR079C, strain IRE1, stronger effect = lower value 0.12 | locus YHR094C, strain hxt1, stronger effect = lower value 0.0539 | locus YHR129C, strain ARP1, stronger effect = lower value 0.0547 | locus YHR200W, strain rpn10, stronger effect = lower value 0.0577 | locus YIL066C, strain RNR3, stronger effect = lower value 0.0505 | locus YIL073C, strain SPO22, stronger effect = lower value 0.119 | locus YIL125W, strain kgd1, stronger effect = lower value 0.0532 | locus YIR030C, strain dcg1, stronger effect = lower value 0.054 | locus YJL095W, strain BCK1, stronger effect = lower value 0.059 and 0.105 | locus YJL134W, strain LCB3, stronger effect = lower value 0.0488 | locus YJL168C, strain set2, stronger effect = lower value 0.0534 | locus YJL187C, strain SWE1 (second series), stronger effect = lower value 0.0518
inactive: locus YAL021C, strain ccr4, stronger effect = lower value 0.988 | locus YAL026C, strain drs2, stronger effect = lower value 1.01 | locus YAL030W, strain snc1, stronger effect = lower value 1.02 | locus YBL061C, strain skt5, stronger effect = lower value 1.01 | locus YBR009C, strain hhf1, stronger effect = lower value 0.942 | locus YBR023C, strain chs3, stronger effect = lower value 1.01 | locus YBR171W, strain sec66, stronger effect = lower value 0.986 | locus YBR231C, strain swc5, stronger effect = lower value 0.99 | locus YBR279W, strain paf1, stronger effect = lower value 1.02 | locus YCL011C, strain gbp2, stronger effect = lower value 0.986 | locus YCL016C, strain dcc1, stronger effect = lower value 0.995 | locus YCL061C, strain MRC1, stronger effect = lower value 0.999 | locus YCL069W, strain vba3, stronger effect = lower value 1.02 | locus YCR088W, strain abp1, stronger effect = lower value 1.01 | locus YDL005C, strain med2, stronger effect = lower value 1.06 | locus YDL040C, strain nat1, stronger effect = lower value 1.02 | locus YDR001C, strain nth1, stronger effect = lower value 1.02 | locus YDR069C, strain doa4, stronger effect = lower value 1.03 | locus YDR297W, strain sur2, stronger effect = lower value 1.02 | locus YDR334W, strain swr1, stronger effect = lower value 1.02 | locus YDR392W, strain spt3, stronger effect = lower value 0.919 | locus YEL003W, strain gim4, stronger effect = lower value 1 | locus YEL037C, strain rad23, stronger effect = lower value 1.02 | locus YEL061C, strain CIN8 (second series), stronger effect = lower value 0.999 | locus YER015W, strain faa2, stronger effect = lower value 1.02 | locus YER016W, strain bim1, stronger effect = lower value 0.977 | locus YER155C, strain BEM2 (second series), stronger effect = lower value 1.01 | locus YFR010W, strain ubp6, stronger effect = lower value 1.01 | locus YGL173C, strain kem1, stronger effect = lower value 1 | locus YGL227W, strain vid30, stronger effect = lower value 1.03 | locus YGL253W, strain hxk2, stronger effect = lower value 1.02 | locus YHR013C, strain ard1, stronger effect = lower value 1.03 | locus YHR027C, strain rpn1, stronger effect = lower value 1.02 | locus YHR142W, strain chs7, stronger effect = lower value 0.876 | locus YJL092W, strain hpr5, stronger effect = lower value 1.01 | locus YJL095W, strain BCK1 (second series), stronger effect = lower value 1.01 | locus YJL115W, strain asf1, stronger effect = lower value 1.03 | locus YJL129C, strain trk1, stronger effect = lower value 0.944 | locus YJL154C, strain vps35, stronger effect = lower value 1.01 | locus YJL164C, strain tpk1, stronger effect = lower value 0.933 | locus YJL166W, strain qcr8, stronger effect = lower value 0.969
